# From PubChem BioAssay (NCI)
# About 79,000 compounds went through this panel and 15% of them were active in at least one assay; those are over-represented in the sample as a whole. Unmarked numbers belong to inactive results. Active and inactive are the calls of the source. No stated cut-off is given here; in the data, active means growth inhibition above about 70%; inactive means the rest.
# Assays:
# [1] = NCI Yeast Anticancer Drug Screen. Data for the rad50 strain (AID 155);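 further: 0% = growth of vehicle-only cultures of the same strain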; details: S. cerevisiae rad50 strain growth inhibition; at 50.0 µM; stronger effect = higher value
# Outline: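 Readout: growth inhibition relative to vehicle-treated cultures. Compound exposure was carried out in a genetically defined yeast strain deficient in DNA damage repair.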
# [2] = NCI Yeast Anticancer Drug Screen. Data for the mec2-1 strain (AID 157); details: S. cerevisiae mec2-1 strain, at 50.0 µM, stronger effect = higher value
# Outline: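 Compounds were applied to mec2-1 yeast cells. Their growth was then compared with that of vehicle-treated cultures to give growth inhibition.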
# [3] = NCI Yeast Anticancer Drug Screen. Data for the sgs1 mgt1 strain (AID 161);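 further: 0% = growth of cultures given vehicle only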; details: S. cerevisiae sgs1 mgt1 strain, at 50.0 µM, stronger effect = higher value
# Outline: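 Yeast cells carrying a defined DNA-repair defect were exposed to test compounds. Growth inhibition was measured relative to vehicle-treated controls.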
# [4] = NCI Yeast Anticancer Drug Screen. Data for the cln2 rad14 strain (AID 165);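 further: 0% = growth equal to vehicle treated cultures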; details: S. cerevisiae cln2 rad14 strain, at 50.0 µM, stronger effect = higher value
# Outline: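 Strain: cln2 rad14 yeast, altered in cell cycle control and DNA damage repair. Read-out: growth inhibition vs vehicle.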
# [5] = NCI Yeast Anticancer Drug Screen. Data for the bub3 strain (AID 167); details: S. cerevisiae bub3 mutant strain, at 50.0 µM, stronger effect = higher value
# Outline: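 Readout: yeast growth inhibition, expressed relative to vehicle-only wells. The test organism is a mutant strain from a panel with lesions in DNA repair or checkpoint genes.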
# [6] = NCI Yeast Anticancer Drug Screen. Data for the mlh1 rad18 strain (AID 175); details: S. cerevisiae mlh1 rad18 strain growth inhibition; at 50.0 µM; stronger effect = higher value
# Outline: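 A repair-deficient yeast strain is exposed to test compound, and growth is scored relative to vehicle-treated controls.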
Compound,growth inhibition [1],growth inhibition [2],growth inhibition [3],growth inhibition [4],growth inhibition [5],growth inhibition [6]
CCOC(=O)c1c(N)sc2c1C(C(=O)OCC)CCCC2 (stereo not given),-11.1%,7.5%,27.3%,-16.2%,37.5%,38.2%
Cc1ccc2c(c1)-c1nc3nnnn3nc1C(C)(C)O2,21%,6.8%,34%,-6.85%,15.1%,26.8%
CCN1N=CSC12C(=O)N(c1ccccc1)C(=O)N2c1ccccc1 (stereo not given),-20.6%,-15.1%,-31.9%,0.35%,-14.7%,-38.6%
O=C(Nc1c[nH]c(=O)[nH]c1=O)Oc1ccccc1,-5.65%,-6.7%,-4.8%,-1%,-50%,5.05%
CCN1/C(=C/C=C/C=C/c2oc3ccccc3[n+]2CC)Oc2ccccc21,34%,5.6%,10.1%,36.8%,0.2%,17.2%
COc1ccc(/C=C/c2ccc3ccccc3[n+]2C)cc1OC,32%,4.55%,32.6%,21.3%,0.7%,15.9%
CCOC(=O)NC(Nc1ccc([N+](=O)[O-])cc1)(C(F)(F)F)C(F)(F)F,45.4%,40.2%,22.8%,32.1%,42%,59.1%
Nc1cc2cn[nH]c2cc1N,-10.6%,4.75%,4.4%,-8.75%,9.3%,25.6%
CN(C)c1ccc(/C=C(\C#N)c2nc(-c3cc4ccccc4oc3=O)cs2)cc1,-2.45%,-13.6%,-23%,-4.3%,-35.7%,-63.2%
CCc1nc(N)nc(N)c1-c1ccc(NCCN)c(N)c1,3.4%,6.35%,5.15%,-6.05%,12.2%,8.5%
C=CCNC(=S)/N=C/C(C(=O)Nc1ccccc1)=C(/C)O,-55.6%,-18.1%,-41.2%,-27.2%,-50.9%,-20.6%
Nc1nnc2nc(C(C(=O)c3cccc(O)c3)c3nc4nnc(N)n4[nH]c3=O)c(=O)[nH]n12,8.65%,0%,-7.05%,4.7%,1.2%,1.05%
CC(Oc1ccc2c(-c3ccc(Cl)cc3)cc(=O)oc2c1)C(=O)O (stereo not given),-15.9%,-4.15%,13.6%,19.1%,-7.15%,32.9%
C[N+](C)(C)c1ccc(C(N)C(=O)O)cc1 (stereo not given),-7.7%,-18.3%,-17.1%,-30.1%,-41.7%,2.8%
O=C(/C=C/c1ccccc1)N(Cc1ccccc1)c1ccccc1,94.3% (active),96.7% (active),96.7% (active),93.5% (active),95.2% (active),95.6% (active)
Cc1cc2nc(CC(C(F)(F)F)C(F)(F)F)oc2cc1C,-21%,-13.4%,-13.2%,-4.85%,-14.4%,34.9%
CN1C(=O)C(=O)C(c2ccccc2)(c2ccccc2)C1=O,9.45%,-4.55%,12.4%,-53.2%,8.75%,-10.8%
O=c1[nH]c2cc(Cl)c(Cl)cc2c2ccc(Cl)cc12,12.2%,-5.55%,-0.35%,-38%,-15.6%,-14.1%
COc1ccc(OC)c2c1CCCC2,-8.4%,-5.95%,-1.65%,-7.35%,0.95%,7.1%
Nc1ccc(S(=O)(=O)Nc2ccccn2)cc1,-2.2%,8.55%,-13.1%,-41.4%,-20.2%,-17.4%

Compound,growth inhibition [1],growth inhibition [2],growth inhibition [3],growth inhibition [4],growth inhibition [5],growth inhibition [6]
CCC1(c2ccc(N3C(=O)c4cc(OC)c(OC)cc4C3=O)cc2)CCC(=O)NC1=O (stereo not given),-6.25%,7.65%,-7.25%,-16.1%,-16%,-32.8%
CCOC(=O)C(=O)Nc1ccccc1CC,-3%,2.9%,-12.3%,-33.5%,11.2%,-3.35%
O=C(c1ccccc1)c1cc(Cl)ccc1NCC(O)COc1ccc(Cl)cc1 (stereo not given),-12.8%,7.05%,-33%,-12.6%,-0.45%,-10.1%
CCCCCOC(=O)c1cccnc1,-8.75%,-16.1%,-15%,-0.2%,0.7%,-1.5%
O=C(O)CCC12CCC(=O)C=C1NC(=O)CC2 (stereo not given),1.55%,-4.4%,-7.2%,-1.65%,0.15%,-1.25%
Cc1cccc(CN)n1,-2.55%,-29.2%,17.4%,4.05%,-5.85%,2.15%
C1CCC2(CC1)SCCS2,2%,-18.4%,-1.9%,-48.9%,-9.4%,-10.4%
CC(=O)Nc1ccc(/C=N\NC(=S)Nc2ccc(F)cc2)cc1,-13.4%,-12.7%,-3.9%,-53.1%,4.65%,-18.8%
c1ccnnc1,15.9%,-29%,4.8%,-10.2%,-0.4%,4.25%
O=C(COc1ccc(Cl)cc1)NCCOC(=O)COc1ccc(Cl)cc1,37.5%,20.4%,12.2%,18.2%,21.3%,52.3%
O=C1C2(CCCC13OC3c1ccccc1)OC2c1ccccc1 (stereo not given),-20.9%,-11.1%,-5.15%,-14.4%,23.3%,-3.6%
COC(=S)SCSC(=S)OC,-12.2%,-27.3%,-2.5%,-14.9%,-6.45%,-27.9%
CC(C)(C)C(N)=O,2.4%,-1.25%,4.35%,-3.9%,-7.25%,-1.25%
C/C=C(\C)c1cc(=O)c2c(C)cc3c(c2o1)C(=O)c1c(O)c(C2CC(C)(N(C)C)C(OC(C)=O)C(C)O2)cc(C2CC(N(C)C)C(O)C(C)O2)c1C3=O (stereo not given),17%,1.95%,9.8%,7.35%,8.15%,-59.6%
C(=C\c1nc2ccccc2nc1/C=C/c1ccccc1)/c1ccccc1,-25.9%,-9.4%,-13.8%,-12.3%,2.7%,9.45%
CC(C)(O)CCC(C)(C)O,60.3%,-19.1%,41.9%,-25.9%,0.5%,45.2%
O=C1SCC(O)=C1/C=N/Nc1nc2ccccc2o1,-11.9%,6.45%,27.1%,31.7%,13.2%,12.3%
O=C(CCc1ccc(O)cc1)c1c(O)cc(O)cc1O,-5.3%,-29.9%,-11.3%,12.9%,-11.2%,-9.05%
COc1cc(=O)n(-c2ccccc2)nc1C#N,2.25%,-0.7%,1.35%,-46.1%,8.85%,-1.2%
CC1(C)CNC(C)(C)CN1,-4.45%,-11.8%,4.35%,1.1%,17.5%,-18%
